Laboratory results published in PubChem BioAssay (Tox21).
Records with an inconclusive call do not appear. Entries that show only a call come without a potency. Active and inactive are the calls of the source. Calls follow the shape of the dose curve; as a rule, active = well fitted cell-killing curve with a large enough effect in the repeat runs; inconclusive = weak or mixed curves, or effect the other way; inactive = flat fitted curve, though single readings scatter.

Test: cAMP Responsive Elements (CRE) small molecule antagonists, cell-based qHTS assay: qHTS cell viability counter screen (AID 2060913); also: nearly all actives have a fitted effect of over 40% in size
Settings: CRE-bla HEK293T viability, CellTiter-Glo luminescence, 5 h; series mostly up to 92.4 µM
In short: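 Cytotoxicity counter screen multiplexed with the CRE-bla antagonist read: HEK293T cells in DMEM with dialyzed FBS and 25 mM HEPES were treated 3 hrs under 0.25 uM final NKH477, then viability measured by CellTiter-Glo luminescence.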
Potency is read from the fitted curve at half-maximal effect.

Compound	Potency
CC(C)NC[C@@H](O)COc1cccc2ccccc12	inactive
CC1=NN(c2cc(Cl)c(S(=O)(=O)O)cc2Cl)C(=O)C1N=Nc1ccc(S(=O)(=O)O)cc1 (stereo unspecified)	inactive
CC(=O)OC(C)OC(=O)C(C)c1ccc(-c2ccccc2)c(F)c1 (stereo unspecified)	inactive
CN(CCCN1c2ccccc2CCc2ccccc21)CC(=O)c1ccc(Cl)cc1	inactive
O=C(O)c1cc(C(=O)O)c(C(=O)O)cc1C(=O)O	inactive
Cc1ccc2c(Cl)cc(Cl)c(O)c2n1	inactive
Nc1nc2c(ncn2COC(CO)CO)c(=O)[nH]1	inactive
CCCCCCCCC/C=C/CC1CC(=O)OC1=O (stereo unspecified)	inactive
C=C(C)C1CC=C(C)C(O)C1 (stereo unspecified)	inactive
CC1(C)C(=O)N(CO)C(=O)N1CO	inactive
Cc1ccncc1	inactive
CC[C@H]1CC[C@H](NCc2cc3c(cc2OC)[C@H]2C[C@H]2C(=O)N3C)[C@H](c2ccccc2)N1	inactive
Nc1ccc(NC(=O)c2ccc(N)cc2)cc1	inactive
O=c1c2ccccc2nnn1CCl	inactive
CCC(C)(C)c1cc(O)c(C(C)(C)CC)cc1O	inactive
CCOC(=O)N1CCC(n2c(=O)[nH]c3cc(Cl)ccc32)CC1	inactive
CCOC(=O)CN1CCCC1=O	inactive
O=C(O)C(O)[C@H](O)[C@@H](O)[C@H](O)[C@H](O)CO (stereo partly specified)	inactive
CCCCC/C(C=O)=C\c1ccccc1	inactive
Nc1cccc2c(=O)[nH][nH]c(=O)c12	inactive
CN(C[C@@H](CC[N+]12CCC(C3CCCCC3)(CC1)CC2)c1ccc(Cl)c(Cl)c1)C(=O)c1cc(C(F)(F)F)cc(C(F)(F)F)c1	54.5 µM (active)
